Experimental data taken from PubChem BioAssay.
Activity calls are given as the source filed them.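 Rule for the calls, unless noted: active = normalized viability below 100% at a tested concentration; inactive = the rest.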

Tests used:
[1] = drug combination growth inhibition, ovarian cancer – cell-based, oncology-focused library, rucaparib conditional, profiling panel (AID 1508598); conditions: patient-derived ovarian cancer cells, CellTiter-Glo viability, 144 h, stronger effect = lower value
[2] = liver-stage malaria parasite load reduction – cell-based, known kinase inhibitor set, luminescence, hepatoma host viability (AID 624392; call rule not given here;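 note: infected cells incubated roughly two days before readout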); conditions: Plasmodium liver stage in hepatoma cells, luciferase luminescence, concentration not given here; liver cell % of control: measured here: host liver cell viability; parasite % of control: stronger effect = lower value
[3] = altered dexamethasone sensitivity, NF-kB reporter, cell-based, luciferase, IL-1B stimulus (AID 624486; call rule not given here;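 for percent of negative control (+Dex): 100% = mean signal of vehicle control wells on the plate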); conditions: IL-1B + dexamethasone, luminescence; percent of negative control (+Dex): actives lie on both sides, concentration not given here; z-score: measured here: IL-1B alone, no Dex
[4] = C. elegans survival during P. aeruginosa infection – whole organism (AID 651566; call rule not given here;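 note: tested at 14 µM; sign flipped so higher z means a lower ratio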); conditions: C. elegans killed by P. aeruginosa, survival ratio
[5] = pro-inflammatory signaling induction in mouse macrophages – cell-based, murine, luminescence (AID 652131; call rule not given here); conditions: murine macrophage pro-inflammatory reporter, stronger effect = higher value
[6] = MELAS cybrid and Rieske KO viability enhancers – cell-based, MELAS cybrids, Rieske KO mouse fibroblasts, CellTiter-Glo, primary screen (AID 1508586;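 active = mean z-score across replicates of 1.96 or higher in either the MELAS or the Rieske mutant cell line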;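 note: z relative to plate mean and SD of compound and empty wells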); conditions: low glucose
[7] = at 0.000305 µM, OCI-C5x cells, with rucaparib 10 µM, 100% = cells with rucaparib alone
[8] = at 0.000305 µM, OCI-C5x cells, without rucaparib
[9] = at 0.000305 µM, OCI-P5x cells, with rucaparib 20 µM, 100% = cells with rucaparib alone
[10] = at 0.000305 µM, OCI-P5x cells, without rucaparib
[11] = at 0.00122 µM, OCI-C5x cells, with rucaparib 10 µM, 100% = cells with rucaparib alone
[12] = at 0.00122 µM, OCI-C5x cells, without rucaparib
[13] = at 0.00122 µM, OCI-P5x cells, with rucaparib 20 µM, 100% = cells with rucaparib alone
[14] = at 0.00122 µM, OCI-P5x cells, without rucaparib
[15] = at 0.00488 µM, OCI-C5x cells, with rucaparib 10 µM, 100% = cells with rucaparib alone
[16] = at 0.00488 µM, OCI-C5x cells, without rucaparib
[17] = at 0.00488 µM, OCI-P5x cells, with rucaparib 20 µM, 100% = cells with rucaparib alone
[18] = at 0.00488 µM, OCI-P5x cells, without rucaparib
[19] = at 0.0195 µM, OCI-C5x cells, with rucaparib 10 µM, 100% = cells with rucaparib alone
[20] = at 0.0195 µM, OCI-C5x cells, without rucaparib
[21] = at 0.0195 µM, OCI-P5x cells, with rucaparib 20 µM, 100% = cells with rucaparib alone
[22] = at 0.0195 µM, OCI-P5x cells, without rucaparib
[23] = at 0.0781 µM, OCI-C5x cells, with rucaparib 10 µM, 100% = cells with rucaparib alone
[24] = at 0.0781 µM, OCI-C5x cells, without rucaparib
[25] = at 0.0781 µM, OCI-P5x cells, with rucaparib 20 µM, 100% = cells with rucaparib alone
[26] = at 0.0781 µM, OCI-P5x cells, without rucaparib
[27] = at 0.313 µM, OCI-C5x cells, with rucaparib 10 µM, 100% = cells with rucaparib alone
[28] = at 0.313 µM, OCI-C5x cells, without rucaparib
[29] = at 0.313 µM, OCI-P5x cells, with rucaparib 20 µM, 100% = cells with rucaparib alone
[30] = at 0.313 µM, OCI-P5x cells, without rucaparib
[31] = at 1.25 µM, OCI-C5x cells, with rucaparib 10 µM, 100% = cells with rucaparib alone
[32] = at 1.25 µM, OCI-C5x cells, without rucaparib
[33] = at 1.25 µM, OCI-P5x cells, with rucaparib 20 µM, 100% = cells with rucaparib alone
[34] = at 1.25 µM, OCI-P5x cells, without rucaparib
[35] = at 5 µM, OCI-C5x cells, with rucaparib 10 µM, 100% = cells with rucaparib alone
[36] = at 5 µM, OCI-C5x cells, without rucaparib
[37] = at 5 µM, OCI-P5x cells, with rucaparib 20 µM, 100% = cells with rucaparib alone
[38] = at 5 µM, OCI-P5x cells, without rucaparib

CO[C@H]1C[C@H]2CC[C@@H](C)[C@@](O)(O2)C(=O)C(=O)N2CCCC[C@H]2C(=O)O[C@H]([C@H](C)C[C@@H]2CC[C@H](OP(C)(C)=O)[C@H](OC)C2)CC(=O)[C@H](C)/C=C(\C)[C@@H](O)[C@@H](OC)C(=O)[C@H](C)C[C@H](C)/C=C/C=C/C=C/1C
active: viability [1, 9] 79.2% | viability [1, 10] 65.5% | viability [1, 12] 97.3% | viability [1, 13] 77.8% | viability [1, 14] 59.6% | viability [1, 15] 97.3% | viability [1, 16] 90.1% | viability [1, 17] 76.6% | viability [1, 18] 61.2% | viability [1, 20] 93.1% | viability [1, 21] 76.4% | viability [1, 22] 63% | viability [1, 24] 96.7% | viability [1, 25] 76.7% | viability [1, 26] 60.3% | viability [1, 28] 95.8% | viability [1, 29] 75.8% | viability [1, 30] 60.4% | viability [1, 32] 94.5% | viability [1, 33] 82.1% | viability [1, 34] 60.8% | viability [1, 37] 74.3% | viability [1, 38] 59.8%
inactive: viability [1, 7] 115% | viability [1, 8] 103% | viability [1, 11] 102% | viability [1, 19] 103% | viability [1, 23] 103% | viability [1, 27] 108% | viability [1, 31] 104% | viability [1, 35] 114% | viability [1, 36] 102%

COc1cccc2c1C(=O)c1c(O)c3c(c(O)c1C2=O)C[C@@](O)(C(=O)CO)C[C@H]3O[C@H]1C[C@H](N)[C@@H](O)[C@H](C)O1
inactive: viability [1, 7] 101% | viability [1, 8] 108% | viability [1, 9] 107% | viability [1, 10] 105% | viability [1, 12] 106% | viability [1, 13] 103% | viability [1, 14] 106% | viability [1, 17] 106% | viability [1, 23] 103%
active: viability [1, 11] 94.3% | viability [1, 15] 90.6% | viability [1, 16] 95.4% | viability [1, 18] 97.5% | viability [1, 19] 78.4% | viability [1, 20] 75.5% | viability [1, 21] 92% | viability [1, 22] 54.5% | viability [1, 24] 83.9% | viability [1, 25] 54% | viability [1, 26] 30.8% | viability [1, 27] 37.5% | viability [1, 28] 43.3% | viability [1, 29] 45.3% | viability [1, 30] 15.5% | viability [1, 31] 15.6% | viability [1, 32] 31.1% | viability [1, 33] 11.7% | viability [1, 34] 10.8% | viability [1, 35] 8.09% | viability [1, 36] 2.52% | viability [1, 37] 3.69% | viability [1, 38] 5.43%

CO[C@H]1C[C@H]2CC[C@@H](C)[C@@](O)(O2)C(=O)C(=O)N2CCCC[C@H]2C(=O)O[C@H]([C@H](C)C[C@@H]2CC[C@H](OC(=O)C(C)(CO)CO)[C@H](OC)C2)CC(=O)[C@H](C)/C=C(\C)[C@@H](O)[C@@H](OC)C(=O)[C@H](C)C[C@H](C)/C=C/C=C/C=C/1C
active: viability [1, 7] 93.5% | viability [1, 8] 93.2% | viability [1, 9] 85% | viability [1, 10] 85% | viability [1, 11] 97% | viability [1, 12] 95.7% | viability [1, 13] 77.3% | viability [1, 14] 69.5% | viability [1, 15] 88.7% | viability [1, 16] 91.6% | viability [1, 17] 71.8% | viability [1, 18] 56.9% | viability [1, 19] 93.2% | viability [1, 20] 88.2% | viability [1, 21] 71% | viability [1, 22] 58.4% | viability [1, 23] 93.3% | viability [1, 24] 84.7% | viability [1, 25] 70.8% | viability [1, 26] 56.6% | viability [1, 27] 96.4% | viability [1, 28] 87.6% | viability [1, 29] 71.6% | viability [1, 30] 57.7% | viability [1, 32] 95.8% | viability [1, 33] 77% | viability [1, 34] 55.6% | viability [1, 35] 93.4% | viability [1, 36] 88% | viability [1, 37] 59.8% | viability [1, 38] 54.1%
inactive: viability [1, 31] 100%

COc1cccc(-n2ncc3c(N/N=C/c4ccc(S(C)(=O)=O)cc4)ncnc32)c1
-0.0857: z-score ([6]; Rieske KO mouse fibroblast survival, CellTiter-Glo 72 h)
107%: liver cell % of control [2]
inactive: parasite % of control [2] 26.1% | z-score [4] -1.31 | z-score [5] -0.723 | z-score ([6]; MELAS cybrid survival, CellTiter-Glo 48 h, stronger effect = higher value) 1.75
active: percent of negative control (+Dex) [3] 136%
0.965: z-score [3]

O=C(O)c1cc(I)ccc1NC(=O)[C@H](Cc1ccccc1)NCc1ccccc1
inactive: viability [1, 7] 126% | viability [1, 8] 116% | viability [1, 10] 102% | viability [1, 11] 129% | viability [1, 12] 111% | viability [1, 13] 107% | viability [1, 15] 133% | viability [1, 16] 118% | viability [1, 19] 119% | viability [1, 20] 116% | viability [1, 23] 124% | viability [1, 24] 116% | viability [1, 27] 134% | viability [1, 28] 111% | viability [1, 31] 132% | viability [1, 32] 115% | viability [1, 35] 126% | viability [1, 36] 112%
active: viability [1, 9] 98.3% | viability [1, 14] 99.9% | viability [1, 17] 98.6% | viability [1, 18] 97.1% | viability [1, 21] 95.6% | viability [1, 22] 99.8% | viability [1, 25] 97.8% | viability [1, 26] 92.4% | viability [1, 29] 95.5% | viability [1, 30] 85.4% | viability [1, 33] 80.7% | viability [1, 34] 77.5% | viability [1, 37] 73.4% | viability [1, 38] 81.4%
